Experimental data published in the supplement of paper PMC11732987, “Enantioselective OTUD7B fragment discovery through chemoproteomics screening and high-throughput optimisation” (Communications Chemistry, 2025).

Tests used:
Assay in all cases: log2 ratio of Biotin-Ahx-Ub-VS probe labelling (fragment/DMSO); higher = less target engagement (more negative = stronger competition), active = hit call of the paper (q ≤ 0.05, log2 ratio ≤ -1)
Details in all cases: compound concentration: 200 uM; treatment time: 3 h
USP42 = biological target: T1, USP42 (UniProt Q9H9J4)
T1 sequence (whole entry): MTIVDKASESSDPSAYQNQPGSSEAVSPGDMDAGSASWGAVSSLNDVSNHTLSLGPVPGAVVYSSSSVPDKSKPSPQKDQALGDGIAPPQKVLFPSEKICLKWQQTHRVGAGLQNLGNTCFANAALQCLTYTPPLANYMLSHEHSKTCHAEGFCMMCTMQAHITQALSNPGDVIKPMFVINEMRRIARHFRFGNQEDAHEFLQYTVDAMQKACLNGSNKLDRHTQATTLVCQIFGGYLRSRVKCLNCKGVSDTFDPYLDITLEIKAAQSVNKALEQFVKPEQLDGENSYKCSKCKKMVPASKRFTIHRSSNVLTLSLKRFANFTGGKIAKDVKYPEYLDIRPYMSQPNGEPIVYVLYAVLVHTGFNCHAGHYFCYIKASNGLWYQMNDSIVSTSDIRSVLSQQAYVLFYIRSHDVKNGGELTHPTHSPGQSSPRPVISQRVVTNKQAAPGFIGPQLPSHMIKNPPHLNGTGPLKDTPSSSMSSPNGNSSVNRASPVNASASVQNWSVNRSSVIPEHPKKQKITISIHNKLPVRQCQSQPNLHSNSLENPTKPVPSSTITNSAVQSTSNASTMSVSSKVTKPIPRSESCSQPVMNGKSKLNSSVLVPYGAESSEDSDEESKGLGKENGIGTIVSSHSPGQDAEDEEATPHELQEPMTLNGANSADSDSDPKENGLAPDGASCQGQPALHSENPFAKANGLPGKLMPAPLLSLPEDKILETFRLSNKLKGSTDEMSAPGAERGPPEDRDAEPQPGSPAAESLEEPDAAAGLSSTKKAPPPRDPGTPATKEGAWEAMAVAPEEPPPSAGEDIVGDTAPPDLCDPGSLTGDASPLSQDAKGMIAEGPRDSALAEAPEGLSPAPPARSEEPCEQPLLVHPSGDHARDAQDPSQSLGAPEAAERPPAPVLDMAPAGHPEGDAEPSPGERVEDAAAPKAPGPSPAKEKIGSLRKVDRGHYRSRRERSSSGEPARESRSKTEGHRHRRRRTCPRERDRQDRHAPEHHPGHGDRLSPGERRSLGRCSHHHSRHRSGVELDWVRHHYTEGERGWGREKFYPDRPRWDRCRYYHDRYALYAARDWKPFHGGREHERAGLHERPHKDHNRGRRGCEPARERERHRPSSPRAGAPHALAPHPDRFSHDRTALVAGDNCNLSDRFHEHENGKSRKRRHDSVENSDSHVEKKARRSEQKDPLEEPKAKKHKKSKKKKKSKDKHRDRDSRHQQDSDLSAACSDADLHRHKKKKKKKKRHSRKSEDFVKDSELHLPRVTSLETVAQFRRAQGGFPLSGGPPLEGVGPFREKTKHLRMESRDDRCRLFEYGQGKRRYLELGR
How it was run: (§1)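 Labelled DUBs from HEK293T lysate were NeutrAvidin-enriched, digested with LysC and trypsin, and run by diaPASEF LC-MS/MS. Before that, each 495 µg sample in Tris/CHAPS/IGEPAL buffer with protease inhibitors was treated in triplicate with fragment at 200 µM or vehicle for 3 h, then with Biotin-Ahx-Ub-VS at 0.5 µM final for 1 h. Values are average log2 ratios of fragment over vehicle by unpaired t-test, based on global-median-normalised Spectronaut label-free quantities from proteins with ≥2 unique peptides.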

USP46 = USP46 (UniProt P62068)
How it was run: as §1

USP47 = biological target: T2, USP47 (UniProt Q96K76)
T2 sequence (whole entry): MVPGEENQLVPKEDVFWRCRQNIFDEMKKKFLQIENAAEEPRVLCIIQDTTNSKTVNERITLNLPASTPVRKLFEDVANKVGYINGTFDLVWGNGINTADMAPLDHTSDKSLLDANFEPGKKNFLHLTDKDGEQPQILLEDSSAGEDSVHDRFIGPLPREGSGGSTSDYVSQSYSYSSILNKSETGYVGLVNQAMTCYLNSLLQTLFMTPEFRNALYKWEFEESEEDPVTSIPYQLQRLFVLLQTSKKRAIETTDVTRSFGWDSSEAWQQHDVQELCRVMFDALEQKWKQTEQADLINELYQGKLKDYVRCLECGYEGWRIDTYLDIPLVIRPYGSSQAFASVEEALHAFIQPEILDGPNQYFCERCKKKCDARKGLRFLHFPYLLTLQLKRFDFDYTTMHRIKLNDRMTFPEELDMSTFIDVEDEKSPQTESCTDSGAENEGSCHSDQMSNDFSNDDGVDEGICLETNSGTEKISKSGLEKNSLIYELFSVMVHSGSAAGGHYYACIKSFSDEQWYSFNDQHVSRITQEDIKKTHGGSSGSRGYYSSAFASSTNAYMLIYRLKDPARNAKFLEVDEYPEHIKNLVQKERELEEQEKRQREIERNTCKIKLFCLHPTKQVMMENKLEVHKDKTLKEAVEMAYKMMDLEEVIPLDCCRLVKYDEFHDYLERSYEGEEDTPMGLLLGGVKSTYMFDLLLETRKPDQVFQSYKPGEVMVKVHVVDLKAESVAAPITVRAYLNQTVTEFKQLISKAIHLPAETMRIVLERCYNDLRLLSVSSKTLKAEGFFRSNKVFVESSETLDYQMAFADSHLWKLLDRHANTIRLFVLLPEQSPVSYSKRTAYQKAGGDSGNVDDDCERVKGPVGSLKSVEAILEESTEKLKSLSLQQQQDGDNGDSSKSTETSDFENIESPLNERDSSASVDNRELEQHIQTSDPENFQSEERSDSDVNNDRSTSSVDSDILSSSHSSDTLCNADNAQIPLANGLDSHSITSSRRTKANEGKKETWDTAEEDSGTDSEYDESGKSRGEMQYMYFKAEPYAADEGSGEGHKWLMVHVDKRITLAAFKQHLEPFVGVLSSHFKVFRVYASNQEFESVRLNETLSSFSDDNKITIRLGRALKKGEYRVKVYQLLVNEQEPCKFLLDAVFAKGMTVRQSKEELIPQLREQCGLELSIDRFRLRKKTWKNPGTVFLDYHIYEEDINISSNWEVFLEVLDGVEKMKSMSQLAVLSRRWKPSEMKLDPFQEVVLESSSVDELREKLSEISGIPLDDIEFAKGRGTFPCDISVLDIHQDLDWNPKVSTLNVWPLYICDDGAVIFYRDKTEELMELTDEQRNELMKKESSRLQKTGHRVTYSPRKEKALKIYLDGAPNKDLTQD
How it was run: as §1

USP48 = biological target: T3, USP48 (UniProt Q86UV5)
T3 sequence (whole entry): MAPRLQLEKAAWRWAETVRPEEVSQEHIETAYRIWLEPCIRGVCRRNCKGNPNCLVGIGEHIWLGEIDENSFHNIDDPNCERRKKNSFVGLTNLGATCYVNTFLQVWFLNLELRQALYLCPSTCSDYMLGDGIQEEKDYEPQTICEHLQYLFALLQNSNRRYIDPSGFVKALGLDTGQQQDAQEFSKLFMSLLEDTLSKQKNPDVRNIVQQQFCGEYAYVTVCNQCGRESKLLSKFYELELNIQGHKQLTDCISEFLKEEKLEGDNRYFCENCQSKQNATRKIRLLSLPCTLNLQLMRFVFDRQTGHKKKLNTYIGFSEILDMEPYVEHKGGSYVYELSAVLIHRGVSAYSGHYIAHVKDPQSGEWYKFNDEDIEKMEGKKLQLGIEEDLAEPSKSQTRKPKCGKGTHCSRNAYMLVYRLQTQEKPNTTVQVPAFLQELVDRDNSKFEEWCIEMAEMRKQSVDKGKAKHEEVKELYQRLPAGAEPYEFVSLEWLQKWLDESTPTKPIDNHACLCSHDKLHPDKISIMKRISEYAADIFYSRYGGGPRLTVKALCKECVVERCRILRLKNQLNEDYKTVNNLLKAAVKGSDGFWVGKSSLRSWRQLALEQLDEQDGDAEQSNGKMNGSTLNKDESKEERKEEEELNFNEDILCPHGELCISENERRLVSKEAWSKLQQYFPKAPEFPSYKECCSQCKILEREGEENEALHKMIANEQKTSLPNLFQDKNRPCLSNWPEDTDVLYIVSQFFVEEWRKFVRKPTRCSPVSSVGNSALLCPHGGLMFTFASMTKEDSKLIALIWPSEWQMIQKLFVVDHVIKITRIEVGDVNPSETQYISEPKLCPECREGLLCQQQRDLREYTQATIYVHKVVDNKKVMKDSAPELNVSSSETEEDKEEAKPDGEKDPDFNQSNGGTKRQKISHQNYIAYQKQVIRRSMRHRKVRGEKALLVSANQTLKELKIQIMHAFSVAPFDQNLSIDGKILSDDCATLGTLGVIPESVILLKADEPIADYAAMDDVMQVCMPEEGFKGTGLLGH
How it was run: as §1

USP5 = biological target: T4, USP5 (UniProt P45974)
T4 sequence (whole entry): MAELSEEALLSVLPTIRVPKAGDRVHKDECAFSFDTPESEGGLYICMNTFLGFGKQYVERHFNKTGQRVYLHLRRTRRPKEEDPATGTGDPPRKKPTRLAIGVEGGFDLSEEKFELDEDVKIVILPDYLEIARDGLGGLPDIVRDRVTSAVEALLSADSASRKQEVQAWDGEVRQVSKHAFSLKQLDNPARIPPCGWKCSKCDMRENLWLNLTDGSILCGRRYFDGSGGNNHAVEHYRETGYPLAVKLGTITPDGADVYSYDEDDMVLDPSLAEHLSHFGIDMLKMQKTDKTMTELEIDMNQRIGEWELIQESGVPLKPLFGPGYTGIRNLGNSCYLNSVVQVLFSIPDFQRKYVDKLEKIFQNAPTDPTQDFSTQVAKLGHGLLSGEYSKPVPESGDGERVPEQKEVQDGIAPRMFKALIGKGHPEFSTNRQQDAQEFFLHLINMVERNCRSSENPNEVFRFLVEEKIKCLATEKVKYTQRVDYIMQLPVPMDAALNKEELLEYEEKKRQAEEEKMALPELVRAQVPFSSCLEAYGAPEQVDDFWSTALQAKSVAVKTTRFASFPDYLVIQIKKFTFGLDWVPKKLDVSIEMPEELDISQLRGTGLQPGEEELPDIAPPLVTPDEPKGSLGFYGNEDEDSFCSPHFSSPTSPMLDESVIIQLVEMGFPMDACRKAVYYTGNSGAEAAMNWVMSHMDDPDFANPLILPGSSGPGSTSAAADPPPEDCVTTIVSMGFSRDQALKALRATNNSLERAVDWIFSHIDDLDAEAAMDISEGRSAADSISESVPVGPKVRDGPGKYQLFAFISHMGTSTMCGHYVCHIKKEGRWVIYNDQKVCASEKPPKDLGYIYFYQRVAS
How it was run: as §1

USP54 = USP54 (UniProt Q70EL1)
How it was run: as §1

USP7 = USP7 (UniProt Q93009)
How it was run: as §1

USP8 = biological target: T5, USP8 (UniProt P40818)
T5 sequence (whole entry): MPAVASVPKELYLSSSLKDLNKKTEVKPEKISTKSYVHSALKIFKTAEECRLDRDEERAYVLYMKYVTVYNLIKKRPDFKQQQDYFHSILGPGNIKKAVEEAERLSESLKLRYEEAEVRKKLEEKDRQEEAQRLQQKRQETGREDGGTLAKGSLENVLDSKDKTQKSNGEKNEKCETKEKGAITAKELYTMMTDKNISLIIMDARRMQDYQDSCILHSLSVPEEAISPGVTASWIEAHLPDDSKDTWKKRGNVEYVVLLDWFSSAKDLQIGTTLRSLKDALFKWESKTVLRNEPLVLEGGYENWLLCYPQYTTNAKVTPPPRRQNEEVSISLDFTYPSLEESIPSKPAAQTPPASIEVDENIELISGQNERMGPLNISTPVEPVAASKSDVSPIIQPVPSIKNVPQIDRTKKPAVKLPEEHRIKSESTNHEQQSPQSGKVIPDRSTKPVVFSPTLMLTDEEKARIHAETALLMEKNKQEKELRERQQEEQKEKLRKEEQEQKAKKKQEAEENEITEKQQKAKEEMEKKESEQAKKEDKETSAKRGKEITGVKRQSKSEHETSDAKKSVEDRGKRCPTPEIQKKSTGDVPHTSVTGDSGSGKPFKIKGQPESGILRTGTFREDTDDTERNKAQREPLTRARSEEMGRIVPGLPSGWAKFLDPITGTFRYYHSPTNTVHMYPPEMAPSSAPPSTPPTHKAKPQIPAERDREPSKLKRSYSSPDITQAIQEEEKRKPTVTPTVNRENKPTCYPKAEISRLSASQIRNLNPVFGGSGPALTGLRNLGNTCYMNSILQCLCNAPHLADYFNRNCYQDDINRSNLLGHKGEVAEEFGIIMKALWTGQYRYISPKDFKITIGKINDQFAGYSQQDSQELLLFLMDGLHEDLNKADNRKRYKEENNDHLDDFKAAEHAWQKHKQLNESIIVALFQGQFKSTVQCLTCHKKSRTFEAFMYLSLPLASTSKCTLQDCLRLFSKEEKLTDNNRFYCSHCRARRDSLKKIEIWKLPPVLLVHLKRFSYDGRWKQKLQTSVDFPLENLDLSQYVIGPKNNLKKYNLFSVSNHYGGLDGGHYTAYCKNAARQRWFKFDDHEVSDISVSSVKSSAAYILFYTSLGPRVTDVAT
How it was run: as §1

USP9X = USP9X (UniProt Q93008)
How it was run: as §1

UniProt O00487 = biological target: UniProt O00487
How it was run: as §1

Measured: log2 ratio of Biotin-Ahx-Ub-VS probe labelling

USP46, sequence (P62068 whole entry): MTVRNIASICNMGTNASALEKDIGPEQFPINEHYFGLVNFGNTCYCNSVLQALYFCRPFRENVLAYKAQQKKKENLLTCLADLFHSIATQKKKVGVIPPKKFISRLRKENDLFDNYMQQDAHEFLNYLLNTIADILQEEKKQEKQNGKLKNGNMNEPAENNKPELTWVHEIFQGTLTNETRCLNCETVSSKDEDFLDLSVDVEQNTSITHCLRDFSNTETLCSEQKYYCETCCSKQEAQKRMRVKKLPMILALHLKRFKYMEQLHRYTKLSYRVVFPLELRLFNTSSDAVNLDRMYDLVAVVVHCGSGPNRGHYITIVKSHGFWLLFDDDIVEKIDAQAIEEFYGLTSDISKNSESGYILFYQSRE
USP54, sequence (Q70EL1 whole entry): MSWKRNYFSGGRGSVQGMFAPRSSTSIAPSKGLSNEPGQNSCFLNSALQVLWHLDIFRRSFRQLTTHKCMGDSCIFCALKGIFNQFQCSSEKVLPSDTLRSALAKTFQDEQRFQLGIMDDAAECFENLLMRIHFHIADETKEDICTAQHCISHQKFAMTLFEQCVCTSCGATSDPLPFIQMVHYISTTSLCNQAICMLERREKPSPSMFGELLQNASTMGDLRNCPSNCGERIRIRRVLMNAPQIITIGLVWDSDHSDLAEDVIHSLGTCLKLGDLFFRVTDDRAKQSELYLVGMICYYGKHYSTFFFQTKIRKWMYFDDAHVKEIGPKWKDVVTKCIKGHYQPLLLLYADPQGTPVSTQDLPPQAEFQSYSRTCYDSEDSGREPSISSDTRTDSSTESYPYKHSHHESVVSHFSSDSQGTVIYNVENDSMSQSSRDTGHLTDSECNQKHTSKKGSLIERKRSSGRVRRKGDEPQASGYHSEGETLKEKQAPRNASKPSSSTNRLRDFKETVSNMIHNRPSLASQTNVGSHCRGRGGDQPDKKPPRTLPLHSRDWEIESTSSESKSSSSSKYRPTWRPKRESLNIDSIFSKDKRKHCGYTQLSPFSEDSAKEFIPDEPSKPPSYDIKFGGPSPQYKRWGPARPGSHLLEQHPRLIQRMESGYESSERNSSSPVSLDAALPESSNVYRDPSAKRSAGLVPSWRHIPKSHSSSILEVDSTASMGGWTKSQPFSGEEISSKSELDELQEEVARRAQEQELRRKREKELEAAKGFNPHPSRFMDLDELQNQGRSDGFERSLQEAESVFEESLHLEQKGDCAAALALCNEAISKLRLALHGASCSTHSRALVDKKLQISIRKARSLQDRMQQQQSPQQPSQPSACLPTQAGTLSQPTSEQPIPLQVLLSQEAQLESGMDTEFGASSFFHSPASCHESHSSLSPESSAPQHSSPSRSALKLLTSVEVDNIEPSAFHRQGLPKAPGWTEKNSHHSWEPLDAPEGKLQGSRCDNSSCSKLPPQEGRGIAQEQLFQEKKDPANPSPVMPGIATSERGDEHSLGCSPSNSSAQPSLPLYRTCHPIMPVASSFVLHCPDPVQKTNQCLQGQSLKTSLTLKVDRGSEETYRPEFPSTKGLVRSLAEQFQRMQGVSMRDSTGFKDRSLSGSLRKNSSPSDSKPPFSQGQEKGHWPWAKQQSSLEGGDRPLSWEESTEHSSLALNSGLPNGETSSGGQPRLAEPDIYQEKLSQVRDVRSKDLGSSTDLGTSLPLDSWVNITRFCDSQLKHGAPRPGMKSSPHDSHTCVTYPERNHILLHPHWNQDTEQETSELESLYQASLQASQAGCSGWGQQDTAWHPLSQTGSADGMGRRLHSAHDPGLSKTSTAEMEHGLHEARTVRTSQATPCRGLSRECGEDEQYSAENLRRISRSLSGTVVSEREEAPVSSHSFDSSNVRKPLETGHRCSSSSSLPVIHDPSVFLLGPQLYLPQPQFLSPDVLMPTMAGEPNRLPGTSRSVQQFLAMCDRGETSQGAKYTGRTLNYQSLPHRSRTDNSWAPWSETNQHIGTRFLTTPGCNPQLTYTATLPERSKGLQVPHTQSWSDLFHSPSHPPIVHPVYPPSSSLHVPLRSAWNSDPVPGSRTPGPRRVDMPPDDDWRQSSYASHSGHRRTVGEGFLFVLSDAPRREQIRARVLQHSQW
USP9X, sequence (Q93008 whole entry): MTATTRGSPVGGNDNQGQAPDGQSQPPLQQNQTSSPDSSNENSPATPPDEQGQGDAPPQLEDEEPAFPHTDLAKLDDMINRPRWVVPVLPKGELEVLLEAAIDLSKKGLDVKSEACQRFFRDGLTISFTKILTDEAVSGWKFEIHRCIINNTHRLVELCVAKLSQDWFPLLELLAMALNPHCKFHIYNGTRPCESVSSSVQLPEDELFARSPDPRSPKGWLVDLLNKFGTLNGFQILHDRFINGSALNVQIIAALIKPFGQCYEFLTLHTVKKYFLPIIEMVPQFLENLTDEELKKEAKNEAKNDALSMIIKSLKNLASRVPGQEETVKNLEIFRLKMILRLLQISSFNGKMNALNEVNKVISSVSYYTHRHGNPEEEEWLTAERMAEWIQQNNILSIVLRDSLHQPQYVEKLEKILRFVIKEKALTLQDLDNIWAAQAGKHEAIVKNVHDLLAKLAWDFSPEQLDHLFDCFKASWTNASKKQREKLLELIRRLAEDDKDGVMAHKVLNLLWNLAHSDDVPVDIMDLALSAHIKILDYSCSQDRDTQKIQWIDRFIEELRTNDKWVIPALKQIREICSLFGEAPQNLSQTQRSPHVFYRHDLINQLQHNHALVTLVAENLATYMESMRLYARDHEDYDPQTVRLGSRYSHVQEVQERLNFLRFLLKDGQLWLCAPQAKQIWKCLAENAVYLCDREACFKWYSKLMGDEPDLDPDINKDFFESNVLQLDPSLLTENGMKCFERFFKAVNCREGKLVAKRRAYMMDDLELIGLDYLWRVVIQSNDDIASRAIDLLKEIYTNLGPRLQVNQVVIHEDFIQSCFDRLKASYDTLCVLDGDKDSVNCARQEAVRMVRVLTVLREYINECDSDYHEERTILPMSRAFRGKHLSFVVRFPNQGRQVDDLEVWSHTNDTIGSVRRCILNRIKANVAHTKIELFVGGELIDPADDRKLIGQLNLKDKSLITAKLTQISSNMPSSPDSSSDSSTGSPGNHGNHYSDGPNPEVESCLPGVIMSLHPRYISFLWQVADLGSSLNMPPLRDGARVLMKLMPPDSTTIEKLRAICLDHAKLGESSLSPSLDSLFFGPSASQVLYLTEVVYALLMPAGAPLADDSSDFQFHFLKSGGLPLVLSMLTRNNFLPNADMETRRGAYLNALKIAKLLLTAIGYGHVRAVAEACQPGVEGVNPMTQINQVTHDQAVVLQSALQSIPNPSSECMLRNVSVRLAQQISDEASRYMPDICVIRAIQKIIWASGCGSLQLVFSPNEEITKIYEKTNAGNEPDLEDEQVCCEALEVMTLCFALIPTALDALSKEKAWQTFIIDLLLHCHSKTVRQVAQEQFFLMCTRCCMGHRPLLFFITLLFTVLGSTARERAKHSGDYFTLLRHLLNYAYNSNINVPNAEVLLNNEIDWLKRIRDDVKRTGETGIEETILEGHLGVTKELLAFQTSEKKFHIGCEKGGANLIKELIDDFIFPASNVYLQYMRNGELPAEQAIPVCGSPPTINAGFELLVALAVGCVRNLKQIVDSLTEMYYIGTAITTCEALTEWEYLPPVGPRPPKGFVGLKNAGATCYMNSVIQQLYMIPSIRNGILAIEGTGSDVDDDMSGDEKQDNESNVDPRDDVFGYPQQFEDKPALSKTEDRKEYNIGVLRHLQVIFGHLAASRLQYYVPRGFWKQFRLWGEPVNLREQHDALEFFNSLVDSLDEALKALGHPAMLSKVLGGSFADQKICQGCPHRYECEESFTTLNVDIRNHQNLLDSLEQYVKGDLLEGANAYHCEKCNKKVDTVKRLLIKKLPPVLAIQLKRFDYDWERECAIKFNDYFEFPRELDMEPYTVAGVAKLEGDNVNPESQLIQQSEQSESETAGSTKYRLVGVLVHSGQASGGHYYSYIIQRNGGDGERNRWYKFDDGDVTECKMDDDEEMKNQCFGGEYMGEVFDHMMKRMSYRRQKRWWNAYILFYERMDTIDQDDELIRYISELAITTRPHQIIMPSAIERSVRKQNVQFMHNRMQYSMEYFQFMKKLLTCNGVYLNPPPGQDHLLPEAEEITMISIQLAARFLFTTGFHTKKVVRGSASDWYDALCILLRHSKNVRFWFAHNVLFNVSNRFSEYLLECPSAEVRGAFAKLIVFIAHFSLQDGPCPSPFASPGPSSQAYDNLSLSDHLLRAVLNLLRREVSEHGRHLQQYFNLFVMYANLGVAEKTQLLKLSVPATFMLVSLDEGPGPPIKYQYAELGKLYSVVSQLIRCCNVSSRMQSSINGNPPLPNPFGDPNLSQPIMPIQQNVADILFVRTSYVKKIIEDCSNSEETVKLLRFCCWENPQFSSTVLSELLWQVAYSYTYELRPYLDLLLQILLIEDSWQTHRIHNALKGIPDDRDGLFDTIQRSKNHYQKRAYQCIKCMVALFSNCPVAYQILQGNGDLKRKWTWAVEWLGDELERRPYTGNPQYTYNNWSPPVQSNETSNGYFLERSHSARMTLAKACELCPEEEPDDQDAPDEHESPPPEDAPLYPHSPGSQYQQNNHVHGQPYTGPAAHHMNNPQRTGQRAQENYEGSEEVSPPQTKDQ
UniProt O00487, sequence (O00487 whole entry): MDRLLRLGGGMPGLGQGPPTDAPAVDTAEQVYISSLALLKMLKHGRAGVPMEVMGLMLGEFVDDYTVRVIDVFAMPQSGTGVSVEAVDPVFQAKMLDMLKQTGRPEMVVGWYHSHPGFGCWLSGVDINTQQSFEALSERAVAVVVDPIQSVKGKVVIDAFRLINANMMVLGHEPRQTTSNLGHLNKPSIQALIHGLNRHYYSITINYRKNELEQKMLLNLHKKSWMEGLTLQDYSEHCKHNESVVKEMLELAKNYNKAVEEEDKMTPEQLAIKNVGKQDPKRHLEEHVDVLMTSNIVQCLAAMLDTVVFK

N#Cc1cnn(-c2ccccc2)c1NC(=O)CCl
inactive: USP42 -0.0771 | USP46 -0.0464 | USP47 -0.263 | USP48 -0.451 | USP5 -0.203 | USP54 0.718 | USP7 -0.45 | USP8 -0.512 | USP9X -0.317 | UniProt O00487 -0.0605
